The values below come from ChEMBL document CHEMBL1961873, “Compounds: GSK PKIS; Assays: Nanosyn kinase panel” (2012).

Assay [1] concerns the target Leukocyte tyrosine kinase receptor (Homo sapiens) (UniProt P29376). To be noted: at 1 µM.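 Further: each value is the mean inhibition of LTK.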
Assay [2] addresses Tyrosine-protein kinase Lyn (Homo sapiens) (UniProt P07948). The note with it: at 0.1 µM.
For assay [3] the target is unchanged. The note with it: at 1 µM.
For assay [4] the target is unchanged. The note with it: at 0.1 µM. This is another data set of the same source.
Assay [5] shares this target. To be noted: at 1 µM. The source holds these as a separate data set.
The target of assay [6] is T1, Tyrosine-protein kinase Mer (Homo sapiens) (UniProt Q12866).
T1 sequence (whole entry): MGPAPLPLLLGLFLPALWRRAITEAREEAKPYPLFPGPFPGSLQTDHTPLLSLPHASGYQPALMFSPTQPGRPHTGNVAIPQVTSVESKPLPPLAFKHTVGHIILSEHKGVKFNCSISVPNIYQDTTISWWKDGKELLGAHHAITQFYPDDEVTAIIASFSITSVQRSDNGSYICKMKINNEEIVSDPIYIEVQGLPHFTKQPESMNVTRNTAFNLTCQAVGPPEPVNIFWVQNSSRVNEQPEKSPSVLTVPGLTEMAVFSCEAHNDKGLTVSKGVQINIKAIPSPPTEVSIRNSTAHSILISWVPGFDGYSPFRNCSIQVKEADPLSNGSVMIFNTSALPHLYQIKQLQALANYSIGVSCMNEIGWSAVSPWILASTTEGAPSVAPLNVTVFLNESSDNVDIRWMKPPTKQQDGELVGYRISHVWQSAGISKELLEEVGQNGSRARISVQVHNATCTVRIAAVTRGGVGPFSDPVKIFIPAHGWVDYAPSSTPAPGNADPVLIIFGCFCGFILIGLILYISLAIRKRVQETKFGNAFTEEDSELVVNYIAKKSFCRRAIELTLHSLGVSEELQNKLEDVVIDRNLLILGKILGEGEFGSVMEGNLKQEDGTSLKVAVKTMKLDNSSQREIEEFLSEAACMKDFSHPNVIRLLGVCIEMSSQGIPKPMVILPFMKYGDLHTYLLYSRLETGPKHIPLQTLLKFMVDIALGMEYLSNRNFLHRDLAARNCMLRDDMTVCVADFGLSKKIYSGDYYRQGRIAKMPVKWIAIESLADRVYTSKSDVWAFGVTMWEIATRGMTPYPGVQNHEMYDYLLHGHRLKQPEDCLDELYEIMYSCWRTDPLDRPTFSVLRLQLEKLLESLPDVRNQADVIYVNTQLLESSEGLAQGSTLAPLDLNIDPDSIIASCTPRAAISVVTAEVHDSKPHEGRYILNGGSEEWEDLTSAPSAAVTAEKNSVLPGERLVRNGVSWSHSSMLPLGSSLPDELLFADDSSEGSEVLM
The note with it: at 0.1 µM.

Assay [7] deals with T1, Tyrosine-protein kinase Mer (Homo sapiens). The note with it: at 1 µM.
For assay [8], the target named is Hepatocyte growth factor receptor (Homo sapiens) (UniProt P08581). To be noted: at 0.1 µM.
Hepatocyte growth factor receptor (Homo sapiens), sequence (P08581 whole entry): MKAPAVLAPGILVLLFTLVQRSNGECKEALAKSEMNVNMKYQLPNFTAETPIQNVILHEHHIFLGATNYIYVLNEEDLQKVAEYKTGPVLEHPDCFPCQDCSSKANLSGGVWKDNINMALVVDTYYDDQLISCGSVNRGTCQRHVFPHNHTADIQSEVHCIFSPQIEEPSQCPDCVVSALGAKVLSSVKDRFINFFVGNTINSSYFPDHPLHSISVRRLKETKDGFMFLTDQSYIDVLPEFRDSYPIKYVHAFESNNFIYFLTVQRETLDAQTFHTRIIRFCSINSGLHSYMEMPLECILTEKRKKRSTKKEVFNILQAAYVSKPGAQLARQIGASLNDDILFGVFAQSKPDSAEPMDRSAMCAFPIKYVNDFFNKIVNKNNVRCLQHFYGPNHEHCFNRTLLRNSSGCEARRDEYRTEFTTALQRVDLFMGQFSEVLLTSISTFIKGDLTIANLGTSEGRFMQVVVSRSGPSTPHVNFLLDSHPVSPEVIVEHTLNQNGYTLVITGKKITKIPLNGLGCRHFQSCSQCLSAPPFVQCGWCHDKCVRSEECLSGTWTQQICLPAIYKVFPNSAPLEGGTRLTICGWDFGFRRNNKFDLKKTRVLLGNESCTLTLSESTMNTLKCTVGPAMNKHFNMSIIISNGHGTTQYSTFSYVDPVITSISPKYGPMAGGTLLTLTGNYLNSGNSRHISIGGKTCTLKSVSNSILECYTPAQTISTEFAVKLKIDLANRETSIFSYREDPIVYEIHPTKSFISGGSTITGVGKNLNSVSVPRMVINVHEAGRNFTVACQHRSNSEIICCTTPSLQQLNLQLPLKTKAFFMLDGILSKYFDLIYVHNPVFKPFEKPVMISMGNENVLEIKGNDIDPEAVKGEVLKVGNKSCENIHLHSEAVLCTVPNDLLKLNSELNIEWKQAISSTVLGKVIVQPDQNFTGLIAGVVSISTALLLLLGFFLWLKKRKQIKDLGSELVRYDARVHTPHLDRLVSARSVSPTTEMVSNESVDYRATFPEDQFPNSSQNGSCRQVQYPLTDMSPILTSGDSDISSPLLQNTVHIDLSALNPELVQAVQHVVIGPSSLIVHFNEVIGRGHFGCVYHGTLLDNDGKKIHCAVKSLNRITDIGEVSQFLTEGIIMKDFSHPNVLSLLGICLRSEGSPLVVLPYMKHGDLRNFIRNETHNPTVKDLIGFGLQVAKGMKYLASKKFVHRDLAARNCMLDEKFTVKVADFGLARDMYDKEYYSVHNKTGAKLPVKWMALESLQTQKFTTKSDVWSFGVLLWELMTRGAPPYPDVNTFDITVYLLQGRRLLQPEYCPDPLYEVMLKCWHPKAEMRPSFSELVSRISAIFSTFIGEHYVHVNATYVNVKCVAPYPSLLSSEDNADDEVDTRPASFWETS
Assay [9] shares this target. The note with it: at 1 µM.
The target of assay [10] is T2, Muscle, skeletal receptor tyrosine-protein kinase (Homo sapiens) (UniProt O15146).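 Further: values are mean inhibition of MuSK from the GSK PKIS kinase screening panel.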
T2 sequence (whole entry): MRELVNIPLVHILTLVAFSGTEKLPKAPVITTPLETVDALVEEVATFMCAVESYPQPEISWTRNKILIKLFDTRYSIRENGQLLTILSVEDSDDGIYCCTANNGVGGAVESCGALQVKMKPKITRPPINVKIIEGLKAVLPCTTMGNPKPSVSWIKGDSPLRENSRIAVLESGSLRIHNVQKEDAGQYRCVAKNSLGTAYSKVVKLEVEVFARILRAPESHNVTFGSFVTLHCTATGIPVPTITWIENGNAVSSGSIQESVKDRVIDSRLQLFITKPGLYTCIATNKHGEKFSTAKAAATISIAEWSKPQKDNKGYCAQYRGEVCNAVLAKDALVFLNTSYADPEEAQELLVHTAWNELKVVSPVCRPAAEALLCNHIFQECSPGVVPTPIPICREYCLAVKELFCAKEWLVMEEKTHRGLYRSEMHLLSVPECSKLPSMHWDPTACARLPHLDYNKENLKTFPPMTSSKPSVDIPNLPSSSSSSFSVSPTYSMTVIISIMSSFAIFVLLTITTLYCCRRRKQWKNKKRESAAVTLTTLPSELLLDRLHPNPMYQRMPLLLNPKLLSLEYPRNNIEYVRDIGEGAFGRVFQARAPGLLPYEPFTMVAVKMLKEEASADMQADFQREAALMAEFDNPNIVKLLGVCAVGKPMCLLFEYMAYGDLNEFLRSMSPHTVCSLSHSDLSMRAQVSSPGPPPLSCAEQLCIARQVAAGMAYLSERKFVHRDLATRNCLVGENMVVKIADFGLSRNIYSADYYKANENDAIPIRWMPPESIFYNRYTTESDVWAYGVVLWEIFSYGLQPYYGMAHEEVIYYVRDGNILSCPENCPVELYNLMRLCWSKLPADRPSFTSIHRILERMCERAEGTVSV
The note with it: at 0.1 µM.

Leukocyte tyrosine kinase receptor (Homo sapiens), sequence (P29376 whole entry): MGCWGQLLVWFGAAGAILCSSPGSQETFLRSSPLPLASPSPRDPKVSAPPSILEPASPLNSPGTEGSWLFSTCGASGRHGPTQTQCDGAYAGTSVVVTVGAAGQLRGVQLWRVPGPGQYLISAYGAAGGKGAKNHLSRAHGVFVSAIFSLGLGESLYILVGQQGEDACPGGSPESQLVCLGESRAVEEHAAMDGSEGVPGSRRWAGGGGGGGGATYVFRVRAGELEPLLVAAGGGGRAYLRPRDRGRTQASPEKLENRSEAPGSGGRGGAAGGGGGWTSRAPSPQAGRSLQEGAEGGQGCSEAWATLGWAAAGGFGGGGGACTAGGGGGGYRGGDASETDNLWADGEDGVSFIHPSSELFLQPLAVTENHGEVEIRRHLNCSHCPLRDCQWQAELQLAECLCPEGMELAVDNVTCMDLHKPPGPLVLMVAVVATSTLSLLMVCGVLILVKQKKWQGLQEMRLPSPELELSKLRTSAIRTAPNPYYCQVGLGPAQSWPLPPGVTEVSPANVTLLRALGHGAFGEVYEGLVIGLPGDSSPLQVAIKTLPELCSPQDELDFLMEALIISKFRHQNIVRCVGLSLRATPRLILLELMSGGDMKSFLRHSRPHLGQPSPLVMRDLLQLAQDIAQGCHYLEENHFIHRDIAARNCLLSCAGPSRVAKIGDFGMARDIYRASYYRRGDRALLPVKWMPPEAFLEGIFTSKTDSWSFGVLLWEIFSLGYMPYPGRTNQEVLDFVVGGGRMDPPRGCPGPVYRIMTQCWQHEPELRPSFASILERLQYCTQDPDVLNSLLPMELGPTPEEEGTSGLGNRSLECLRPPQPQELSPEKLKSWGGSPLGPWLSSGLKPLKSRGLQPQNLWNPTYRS
Tyrosine-protein kinase Lyn (Homo sapiens), sequence (P07948 2-512 limits assumed): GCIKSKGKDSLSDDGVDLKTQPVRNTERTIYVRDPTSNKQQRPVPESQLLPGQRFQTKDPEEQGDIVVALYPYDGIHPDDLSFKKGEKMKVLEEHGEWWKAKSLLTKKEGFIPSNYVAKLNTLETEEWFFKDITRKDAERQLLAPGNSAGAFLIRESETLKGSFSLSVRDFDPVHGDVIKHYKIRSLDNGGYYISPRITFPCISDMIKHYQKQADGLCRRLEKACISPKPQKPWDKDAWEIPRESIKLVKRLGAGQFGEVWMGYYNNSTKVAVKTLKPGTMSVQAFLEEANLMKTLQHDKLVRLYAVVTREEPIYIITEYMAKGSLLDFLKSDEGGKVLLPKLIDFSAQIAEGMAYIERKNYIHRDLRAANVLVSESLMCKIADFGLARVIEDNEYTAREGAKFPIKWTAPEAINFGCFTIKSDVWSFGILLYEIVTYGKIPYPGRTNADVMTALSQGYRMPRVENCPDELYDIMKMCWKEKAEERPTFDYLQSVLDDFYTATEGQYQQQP

`CCS(=O)(=O)c1ccc(OC)c(Nc2ncc(-c3cccc(OC)c3)o2)c1`: the inhibition came to 3.16% in assay [1]; 20.2% in [2]; 68.2% in [3]; 15.9% in assay [4]; 63.6% in assay [5]; 2.42% in [6]. For the same compound, the inhibition is 7.73% in [7], -0.79% in assay [8], 2.24% in assay [9] and 4.87% in assay [10].

Take `COc1cc2ncnc(Nc3ccc(C)c(O)c3)c2cc1OC`: the inhibition came to 24.8% in assay [1]; 39.7% in assay [2]; 83.9% in [3]; 32.6% in assay [4]; 80.8% in assay [5]; 2.64% in [6]. Also, the inhibition in [7] is 4.97%; in assay [8], 1.61%; in assay [9], 9.16%; in assay [10] it was 0.51%.

`COC(=O)Nc1nc2cc(Oc3ccc(NC(=O)Nc4cccc(Br)c4)cc3)ccc2[nH]1`: the inhibition was 3.57% in assay [1]; 9.62% in assay [2]; 15.2% in assay [3]; 7.97% in assay [4]; 13.8% in assay [5]; 1.37% in assay [6]. Further, the inhibition turned out to be 3.46% in assay [7], 3.78% in assay [8], 6.03% in assay [9] and 22.3% in assay [10].

As for `CN(C)c1cc2c(Nc3ccc4c(cnn4Cc4ccccc4)c3)ncnc2cn1`, the inhibition in assay [1] is 3.01%; in assay [2], 2.67%; in assay [3], 13.5%; in assay [4], 2.82%; in assay [5] it was 10.6%; in assay [6], 6.16%. Moreover, the inhibition in [7] is 40.9%; in [8] it was 5.12%; in assay [9], 0.45%; in assay [10], 1.76%.

With `NC(=O)c1cccc(Nc2nccc(Nc3cccc(F)c3)n2)c1`, the inhibition in assay [1] is 6.92%; in [2] it was 3.6%; in assay [3], 36.1%; in assay [4], 2.42%; in [5], 30.6%; in assay [6] it was 0.08%. The inhibition in assay [7] is 4.99%; in assay [8] it was 7.98%; in assay [9], 9.64%; in assay [10] it was 0.8%.

`c1ccc(Nc2ncc(-c3ccccc3)o2)cc1`: the inhibition in assay [1] was 6.52%; in [2], 5.9%; in [3], 9.62%; in assay [4] it was 4.91%; in assay [5], 7.76%; in assay [6] it was 2.15%. The inhibition in assay [7] stood at 2.41%; in assay [8], 3.87%; in [9], 6.02%; in assay [10], 3.65%.

As to `CCS(=O)(=O)c1ccc(OC)c(Nc2nccc(N(C)c3ccc4c(C)n[nH]c4c3)n2)c1`, the inhibition is 37.5% in assay [1]; 45.7% in assay [2]; 85% in [3]; 37.7% in [4]; 82.8% in assay [5]; -1.04% in assay [6]. The inhibition worked out at 1.84% in assay [7], 3.86% in [8], 5.71% in assay [9] and 2.51% in assay [10].

Regarding `NS(=O)(=O)c1ccc(N/N=C2\C(=O)Nc3ccc(Cl)cc32)cc1`, the inhibition in [1] is 4.81%; in assay [2] it was 4.69%; in assay [3] it was 8.22%; in assay [4] it was 1.56%; in [5], 6.78%; in assay [6], 1.61%. Besides, the inhibition turned out to be 1.21% in [7], 7.96% in assay [8], 7.49% in assay [9] and 4.35% in [10].

`COc1cc2ncn(-c3cc(OCc4ccccc4S(C)(=O)=O)c(C#N)s3)c2cc1OC`: the inhibition came to 7.89% in assay [1]; 20.4% in assay [2]; 65.6% in [3]; 15.1% in assay [4]; 60.9% in [5]; 35.4% in assay [6]. The inhibition was determined as 77.1% in assay [7], 5.94% in assay [8], 15.6% in assay [9] and 13.2% in assay [10].

In the case of `Cc1ccc2c(c1)/C(=N/Nc1ccc(S(N)(=O)=O)cc1)C(=O)N2`, the inhibition in [1] was 1%; in [2], 0.12%; in assay [3] it was 4.93%; in assay [4] it was 0.75%; in assay [5] it was 4.77%; in [6], -1.4%. Also, the inhibition in assay [7] was found to be 1.27%; in [8], 1.07%; in assay [9] it was 4.08%; in assay [10], 2.69%.

Regarding `Cc1nc(-c2ccccc2)n2nc(NCCCN3CCOCC3)ncc12`, the inhibition in assay [1] turned out to be 2.41%; in assay [2], 2.4%; in assay [3], 2.59%; in [4], 2.14%; in assay [5], 2.72%; in [6], 4.66%. Moreover, the inhibition in assay [7] is 5.5%; in assay [8], 2.77%; in assay [9], 0.32%; in assay [10], 1.84%.

Regarding `Nc1nccc(-c2c(-c3ccc(F)cc3)ncn2CCCN2CCOCC2)n1`, the inhibition in assay [1] turned out to be 2.3%; in assay [2], 5.23%; in [3] it was 9.61%; in assay [4] it was 2.71%; in assay [5], 5.84%; in assay [6], 0.72%. Also, the inhibition is 2.2% in assay [7], 3.68% in [8], 5.4% in [9] and 0.89% in assay [10].

For the compound `NS(=O)(=O)c1cccc(-c2cc3ccncc3cc2OCc2ccccc2)c1`, the inhibition in [1] turned out to be 1.46%; in assay [2], 5.16%; in [3] it was 6.45%; in assay [4], 2.95%; in assay [5] it was 3.74%; in [6], 4.79%. For the same compound, the inhibition worked out at 8.95% in assay [7], 3.75% in assay [8], 4.68% in assay [9] and 0.26% in assay [10].

As to `COc1cc(Nc2nccc(-c3cnn4ncccc34)n2)cc(OC)c1`, the inhibition was 34.1% in assay [1]; 3.81% in assay [2]; 29.3% in [3]; 2.46% in assay [4]; 23.6% in assay [5]; 1.07% in [6]. The inhibition stood at 16.6% in assay [7], 4.01% in [8], 14.4% in assay [9] and 6.23% in assay [10].

Turning to `CS(=O)(=O)CCNCc1nc(-c2ccc3ncnc(Nc4ccc(OCc5cccc(C(F)(F)F)c5)cc4)c3c2)cs1`, the inhibition in [1] is 3.87%; in assay [2], 2.63%; in assay [3], 2.07%; in assay [4], 2.44%; in assay [5] it was 1.23%; in [6] it was 3.74%. Moreover, the inhibition in [7] worked out at 5.41%; in assay [8] it was 4.81%; in assay [9], 2.51%; in [10] it was 1.29%.

For `Cc1ccc(C(=O)NC2CC2)cc1-c1ccc2[nH]ncc2c1`, the inhibition in [1] is -2.27%; in assay [2], -2.45%; in [3], -0.16%; in assay [4], -2.22%; in [5], -0.48%; in assay [6], -1.71%. For the same compound, the inhibition was 1.57% in [7], -0.6% in [8], -1.74% in assay [9] and 0.78% in assay [10].

For the compound `CN(C)C(=O)O[C@H]1CN[C@H](C#Cc2cc3ncnc(Nc4ccc(OCc5cccc(F)c5)c(Cl)c4)c3s2)C1`, the inhibition in [1] came out at 3.95%; in assay [2], 3.87%; in [3], 4.57%; in assay [4] it was 1.48%; in assay [5] it was 3.94%; in assay [6] it was 0.43%. Also, the inhibition in assay [7] is 3.05%; in [8] it was 1.84%; in [9] it was 6.26%; in [10], 2.98%.
